Data from PubChem BioAssay AID504909 (Southern Research Specialized Biocontainment Screening …, 2011).
Entries with a potency or affinity are not part of this list. Calls of active or inactive are those of the source. The rule behind the calls is not given here.

Assay: Vero cell cytotoxicity, dose response, cytotoxicity control for M. tuberculosis growth inhibitor project, Vero cells, purified and synthesized compounds, set 5 (AID 504909)
Conditions: series mostly up to 100 µM; viability: at the top concentration

Structure (SMILES) | viability
CC(C)NC(=O)CSc1nc2ccccc2c(=O)[nH]1 | 93.3% (inactive)
CCCc1cc(C(N)=S)ccn1 | 89.3% (inactive)
Cc1nc(SCC(=O)NCCC(C)C)[nH]c(=O)c1C | 93.5% (inactive)
Cc1ccc(NC(=O)COC(=O)CCc2c[nH]c3ccccc23)cc1[N+](=O)[O-] | 102% (inactive)
COC(=O)c1ccc(CNc2c(N3CCCC3)c(=O)c2=O)cc1 | 102% (inactive)
O=C(CSc1nc2c(c(=O)[nH]1)CCCC2)NC1CCCCC1 | 82.8% (inactive)
Cn1c(SCC(=O)NC2CCCCC2)nc2ccccc2c1=O | 110% (inactive)
CN[C@@H]1[C@H](O[C@H]2[C@H](O[C@H]3[C@H](O)[C@@H](O)[C@H](N=C(N)N)[C@@H](O)[C@@H]3N=C(N)N)O[C@@H](C)[C@]2(O)C=O)O[C@@H](CO)[C@H](O)[C@H]1O | 106% (inactive)
CCC(Sc1nc2ccccc2c(=O)[nH]1)C(=O)NC1CCCCC1 (configuration not stated) | 99.5% (inactive)
Cc1cccc(/C=C/C(=O)c2ccc([N+](=O)[O-])o2)c1 | 106% (inactive)
COc1c(N2CCNC(C)C2)c(F)cc2c(=O)c(C(=O)O)cn(C3CC3)c12 (configuration not stated) | 108% (inactive)
CC1CCN(C(=O)C2CCN(c3nnc(-n4cccc4)s3)CC2)CC1 | 94.8% (inactive)
O=C(CSc1ncccn1)NC1CCCCC1 | 96.3% (inactive)
CCC(Sc1nc2c(c(=O)[nH]1)CCC2)C(=O)Nc1cccc(OC)c1 (configuration not stated) | 90.8% (inactive)
Cc1nc(SCc2ccccc2Cl)[nH]c(=O)c1C | 104% (inactive)
COc1ccc(NC(=O)CSc2nc3ccccc3c(=O)[nH]2)cc1 | 89.5% (inactive)
O=C(CSc1nccc(=O)[nH]1)NC1CCCCC1 | 94.8% (inactive)
CNC(=O)CSc1nc2ccccc2c(=O)[nH]1 | 92.2% (inactive)
CCOC1OC(=O)C(Cl)=C1Nc1ccccc1C (configuration not stated) | 103% (inactive)
Cc1cc(=O)[nH]c(=S)[nH]1 | 104% (inactive)
CC[N+](C)(CC)CCCCOc1ccc2c(c1)C(=O)c1cc(OCCCC[N+](C)(CC)CC)ccc1-2 | 90.1% (inactive)
Nc1cc(=O)[nH]c(SCC(=O)NC2CCCCC2)n1 | 89.7% (inactive)
Cc1[nH]c(=S)[nH]c(=O)c1C | 98.1% (inactive)
O=c1[nH]c(=S)[nH]c2ccccc12 | 81.5% (inactive)
O=C(CSc1ccccn1)NC1CCCCC1 | 91% (inactive)
CC(Sc1nc2ccccc2c(=O)[nH]1)C(=O)NC1CCCCC1 (configuration not stated) | 99.7% (inactive)
CC(C)CCNC(=O)CSc1nc2c(c(=O)[nH]1)CCC2 | 88.5% (inactive)
